# Screens from PubChem.
# Hits are enriched below; roughly 19% of the tested compounds scored in any of these assays.
# Pf growth 48h: Primary qHTS for delayed death inhibitors of the malarial parasite plastid, 48 hour incubation. P. falciparum luciferase growth in erythrocytes, 48 h. actives 5.9% (n = 310,000). Potency, µM (highest dose often 28.7 µM), most hits filed as inhibitors
#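 Firefly luciferase activity from engineered P. falciparum reports growth; inhibitors lower the luminescent signal. Cultures contained 2% hematocrit erythrocytes at 0.1% final parasitemia.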
# AMA1-RON2 inh: qHTS for Inhibitors of AMA1-RON; Towards Development of Antimalarial Drug Lead: Primary Screen | Plasmodium falciparum AMA1 (3D7) - RON2 peptide interaction | AlphaScreen AMA1-biotinylated RON2 peptide binding | Potency, µM (series often up to 58.2 µM), actives largely listed as inhibitors | actives 0.2% (n = 360,000); further: nearly all actives have a fitted effect of over 45% in size
#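 AMA1 (3D7) with his tag at 25 nM final met compounds first, then biotinylated RON2 peptide at 25 nM; detection used donor plus acceptor beads, 10 µg/mL apiece, read by AlphaScreen after 30 min at room temperature.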
# SARS PLP yeast: qHTS of Yeast-based Assay for SARS-CoV PLP | Potency, µM (doses to about 32.9 µM), usual class: activators | S. cerevisiae expressing SARS-CoV PLpro, growth rescue | actives 0.19% (n = 330,000) | AID 485353, 2010; calls by dose curve; further: nearly all actives have a fitted effect of over 55% in size
# CHX counter: Cycloheximide Counterscreen for Small Molecule Inhibitors of Shiga Toxin | cell reporter, cycloheximide protein synthesis inhibition counterscreen | max response, % | actives 12% (n = 300,000) | AID 2314, 2010; in the data active means max response mostly above about 13%, no sharp cut-off; inactive means mostly below about 14%; further: read at 38.3 µM for the half of the compounds with a filed dose
# Pf growth 96h: Primary qHTS for delayed death inhibitors of the malarial parasite plastid, 96 hour incubation | P. falciparum luciferase reporter growth, 96 h | Potency, µM (highest dose often 28.7 µM), usual class: inhibitors | actives 6.9% (n = 320,000) | AID 504834, 2011
#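 Two parasite generations (96 h, 37 C, 5% CO2) of compound exposure in infected erythrocytes (0.05% parasitemia, 2% hematocrit). Luciferase-reporter P. falciparum; decreased luminescence indicates inhibited growth, aimed at apicoplast-acting delayed death.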
# Shiga toxin inh: A qHTS for Small Molecule Inhibitors of Shiga Toxin | Vero cells, Shiga toxin protein synthesis inhibition reporter | inhibition, % at 38.7 µM | actives 9.2% (n = 290,000); in the data active means inhibition mostly above about 28%, no sharp cut-off; inactive means mostly below about 43%
# Numbers stand for hits; - = inactive; ? = inconclusive; . = no result given; [ ] = another dose, or the depositor's remark. Unless noted, the call rests on the fitted dose curve; in most records, active means well fitted curve in the direction sought with a large enough effect; inconclusive means small, poorly fitted or top-dose-only effect, or another doubt; inactive means no such curve, though single readings can be large; an effect the other way counts as inactive or inconclusive.
SMILES,Pf growth 48h,AMA1-RON2 inh,SARS PLP yeast,CHX counter,Pf growth 96h,Shiga toxin inh
C=CCn1c(N)cc(=O)nc1SCC(=O)NC(C)c1ccccc1 (stereo not given),-,?,-,-,-,-
CN(C)CCCN(C(=O)c1ccc2c(c1)CCCC2)c1nc2ccc(F)cc2s1,8.28µM,?,-,-,?,-
CO[C@H]1C[C@@H]2CC[C@@H](C)[C@@](O)(O2)C(=O)C(=O)N2CCCC[C@H]2C(=O)OC([C@H](C)C[C@@H]2CC[C@@H](O)[C@H](OC)C2)CC(=O)[C@H](C)/C=C(\C)[C@@H](O)[C@@H](OC)C(=O)[C@H](C)C[C@H](C)/C=C/C=C/C=C/1C (stereo not given in full),.,.,.,-,.,-
O=C(CSC1=NCCS1)Nc1nc2ccccc2s1,-,-,-,28,-,81
CS(=O)(=O)N1CCN(c2nc3ccccc3s2)CC1,-,-,-,11.6,-,-
Cc1nn(C)cc1C1C2=C(CC(C)(C)CC2=O)N(c2ccccc2)C2=C1C(=O)CC(C)(C)C2,.,-,-,-,3.7µM,-
CCOC(=O)N1CCN(C(=O)Cn2nc(C)c3sc4ccccc4c3c2=O)CC1,?,-,-,-,10µM,-
CC(=O)Nc1ccc(S(=O)(=O)CC(=O)CS(=O)(=O)c2ccc(NC(C)=O)cc2)cc1,.,-,.,.,.,.
O=C(Nc1nc(-c2ccccn2)cs1)c1ccc(Cl)s1,.,-,?,-,0.37µM,-
O=C(O)CSc1c(-c2cccs2)[nH]c2ccccc12,-,-,-,-,-,-
O/N=C\c1cnc(N2CCN(c3ccccc3)CC2)s1,-,-,-,42,-,68
O=C(CSc1ccccn1)Nc1ccc2c(c1)OCO2,-,-,-,34.5,-,100.8
COc1cccc(C(=O)N2CCC(C(=O)NCc3ccco3)CC2)c1,-,-,-,-,-,-
COc1ccc(C(CNC(=O)Cc2cccs2)N(C)C)cc1 (stereo not given),-,-,-,11,-,-
Cc1cn(C(=O)c2ccccc2)c(=S)n1-c1ccc(Br)cc1,?,-,-,-,-,-
COc1ccc(O)c(C(=O)c2cc(C#N)c(=O)n(-c3c(C)n(C)n(-c4ccccc4)c3=O)c2)c1,?,-,-,22.4,9.28µM,-
O=C(NC1CCCC1)C(c1ccccc1)N(C(=O)c1ccno1)c1ccccc1 (stereo not given),-,-,-,-,7.38µM,-
O=C(c1cc(F)ccc1F)C1CCCN(C(=O)c2ccc3nccnc3c2)C1 (stereo not given),-,-,-,22.0,-,30.7
CC(C)/C=C1\CCc2c([nH]c3ccccc23)C1=O,?,-,-,31.8,?,45.1
O=C(C1CC(c2ccc(Cl)c(Cl)c2)=NO1)N1CCC2(CC1)OCCO2 (stereo not given),-,-,-,28,-,117
C=C(C)c1ccccc1,-,-,-,.,-,.
COC(=O)[C@H](CC(C)C)NC(=O)NCCC1=CCCCC1,?,-,-,-,-,-
COc1cc2c(=O)n(Cc3ccccc3)c(=O)n(CC(=O)NCc3ccco3)c2cc1OC,?,-,-,-,3.7µM,-
O=C(/C(=C/O)N=Nc1ccccc1Cl)c1ccccc1,?,?,-,30.8,?,-
CCCCc1ccc(NC(=O)c2cnccn2)cc1,-,-,-,37.0,-,61.0
SMILES,Pf growth 48h,AMA1-RON2 inh,SARS PLP yeast,CHX counter,Pf growth 96h,Shiga toxin inh
CC1=NN(c2ccccc2)C(=O)/C1=C\N(O)c1ccccc1,?,-,-,13.4,-,-
CCOC(=O)c1cc2c(C(F)(F)F)cc(-c3cccnc3)nc2o1,-,-,-,-,-,-
CCOC(=S)SCC(=O)N1CCc2cc(OC)ccc2C1C1C(=O)CCCC1=O (stereo not given),-,-,-,-,?,-
O=C(O)C/C(=C\c1cccc(NC(=O)c2ccccc2Cl)c1)c1nc2ccccc2s1,-,-,-,26,?,52
Cc1cccc(C(=O)Nc2cccc(C(=O)N/N=C/c3ccccn3)c2)c1,?,-,-,13,-,-
O=C1CC2c3ccccc3C1C1C(=O)N(Cc3ccccc3)C(=O)C21 (stereo not given),-,-,-,-,-,-
Cc1cc(C(=O)NC(Cc2c[nH]c3ccccc23)C(=O)O)c(C)o1 (stereo not given),-,-,-,-,?,.
CCN1C(=O)c2ccc(C(=O)NCc3ccccc3)cc2C1=O,-,-,-,-,-,-
Nc1c(-c2ccccn2)cnn1-c1nc(-c2ccc(F)cc2)cs1,-,-,-,44.5,-,-
Cc1ccc(C(=O)n2nc(-c3ccccc3)nc2NCc2ccco2)cc1,-,-,-,18.6,-,-
COc1ccc(NC(=O)COC(=O)CNC(=O)c2cccs2)cc1Cl,-,-,-,.,-,.
Cc1cccc(C)c1OCCn1nnc2ccccc21,-,-,.,-,?,-
N#Cc1ccccc1Cn1cc(C(=O)c2cccs2)c2ccccc21,15µM,-,-,-,-,-
CC1CC(C)CN(C(=O)C2CCCN(S(=O)(=O)c3cnc[nH]3)C2)C1 (stereo not given),?,-,-,-,-,-
O=C(N1CCCC1)n1c(Cc2ccccc2)nc2ccccc21,-,-,-,-,-,-
COc1ccccc1NS(=O)(=O)c1cc(NC(=O)c2ccccc2C)ccc1N1CCOCC1,.,-[11.6 µM],.,.,.,.
O=C(NC1CC(=O)N(c2ccccc2)C1)C(=O)c1c[nH]c2ccccc12 (stereo not given),-,-,-,.,-,.
CC(C)Cn1c(SCC(=O)c2ccc(Cl)s2)nnc1-c1ccco1,.,-,-,32.9,11.7µM,-
O=C(Cc1c(F)cccc1Cl)N1CCN(S(=O)(=O)c2cccc(F)c2)CC1,?,-,-,.,?,.
O=C(CCc1ccccc1)NC(=S)Nc1cc(C(F)(F)F)ccc1N1CCOCC1,?,-,-,-,8.28µM,-
C/C(CCC(C)C)=N\NC(=S)Nc1cc(S(=O)(=O)N2CCOCC2)ccc1N1CCOCC1,?,-,-,-,?,-
COc1ccc(F)cc1C(=O)C1CCCN(C(=O)c2cccc(N(C)C)c2)C1 (stereo not given),5.86µM,-,-,-,?,-
O=C(Cn1cnc2c(cnn2-c2ccccc2)c1=O)NC1CCCC1,-,-,-,-,-,-
Fc1cccc(C[n+]2csc3ccccc32)c1,?,-,-,-,-,-
CN(C)S(=O)(=O)c1ccc(NC(=O)CCCNC(=O)c2ccc(Cl)cc2)cc1,-,-,-,-,-,-
N=c1oc2ccc(Br)cc2cc1C(=O)NCc1ccc(F)cc1,-,-,-,23,2.6µM,-
